Results on seven compounds are retold here after PubChem BioAssay (NCI).

Holding throughout (assay): NCI-60 one-dose screen, 48 h (100 = growth as untreated, 0 = no growth, -100 = all killed)
What all share (conditions): 10 µM unless noted

In experiment [1] the test system is NCI-H226 lung.
Experiment [2] relates to NCI-H322M lung.
Experiment [3] relates to HOP-62 NSCLC.
For experiment [4], the system named is NCI-H460 lung.
In experiment [5] the test system is HOP-92 NSCLC.
Experiment [6] deals with NCI-H522 lung.
Experiment [7] deals with A549/ATCC NSCLC.
For experiment [8], the system named is 786-0 renal.
Experiment [9] deals with COLO 205 colon.
Experiment [10] deals with DU-145 prostate.
Experiment [11] concerns K-562 leukemia.
Experiment [12] concerns MALME-3M melanoma.
For experiment [13], the system named is MDA-MB-231 breast.
The subject of experiment [14] is RXF 393 renal.
Experiment [15] relates to SF-268 CNS.
The test system of experiment [16] is SF-295 CNS.
Experiment [17] deals with SF-539 CNS.
For experiment [18], the system named is UACC-257 melanoma.
Experiment [19] deals with M14 melanoma.

This is part of a sample that, as a whole, favours compounds with a hit. Of some 83,000 tested, about 20% had one in any assay.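 Percent growth is the endpoint: 0 to 100 indicates growth inhibition (40 means 60% inhibition), 0 means no net growth, and negative values indicate cell death.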 Unmarked numbers belong to inactive results. Activity calls are given as the source filed them. The calls were made as follows: active = growth percent below 10; inactive = the rest.

With `CCC1=Cc2c(OC)cccc2OC12C=Cc1c(OC)cccc1O2` (centres undefined), the growth in experiment [1] is 58.3%; in experiment [2], 43.9%; in experiment [3], 43.2%; in experiment [4], 7.72% (active); in experiment [5], 44%; in [6], 14.4%. The growth in [7] was 25.3%; in [8], 50.1%; in [9], 17.2%; in [10], 27.1%; in [11], 7.63% (active); in experiment [12] it was 50.9%. In addition, the growth in experiment [13] is 11%; in experiment [14], 1.82% (active); in experiment [15] it was 58.6%; in [16], 4.11% (active); in experiment [17], -5.65% (active); in experiment [18] it was 75.7%. The growth in experiment [19] was 6.53% (active).

As for `NC1[C@H]2CN(c3cnc(C(=O)Nc4cc(F)cc5cccnc45)cn3)C[C@@H]12` (some centres undefined), the growth was 85.1% in [1]; 6.79% (active) in [2]; 92.1% in experiment [4]; 24.8% in experiment [5]; 46.6% in [6]; 92.1% in experiment [7]. Besides, the growth was 75.2% in [8]; 18.5% in [9]; 76.4% in experiment [10]; 15% in experiment [11]; 57.5% in experiment [12]; 47.8% in experiment [13]. Further, the growth was 70.6% in experiment [14]; 87.5% in experiment [15]; 96.4% in experiment [16]; 76.9% in [17]; 97.7% in experiment [18]; 79.3% in experiment [19].

As for `O=C(COc1ccc(/C=C2\C(=O)Nc3cc(Cl)ccc32)cc1)Nc1ccc(Cl)cc1`, the growth in [1] is 79.1%; in [2], 74.4%; in experiment [4], 73.4%; in [5], 90.8%; in experiment [6] it was 45.7%; in [7], 68.8%. Moreover, the growth in [8] was 90.7%; in experiment [9], 81.3%; in experiment [10], 85.9%; in [11], 32.8%; in [12] it was 98.7%; in experiment [13], 82.8%. Further, the growth in experiment [14] was 76.4%; in experiment [15], 72.6%; in experiment [16], 66%; in [17], 66.8%; in [18] it was 78.4%; in [19], 22.1%.

As to `Cc1cc2nc(C(Cl)Cl)nc(-c3ccc(S(=O)(=O)N(C)C)cc3)n2n1`, the growth in experiment [1] is 71.8%; in [2], 69.3%; in experiment [3] it was 32.8%; in experiment [4], 27.5%; in [5], 50%; in experiment [6] it was 76.9%. In addition, the growth is 37% in experiment [7]; 94.5% in experiment [8]; 45.1% in [10]; 14.1% in experiment [11]; 17.3% in experiment [12]; 12.6% in experiment [13]. Also, the growth in experiment [14] is 59.5%; in experiment [15] it was 67.6%; in experiment [16], 66.3%; in experiment [17], 69.4%; in experiment [18], 87%; in experiment [19], 37.1%.

For the compound `CCOC(=O)c1cccnc1Nc1ccc(NC(=O)Nc2ccc(Cl)c(C(F)(F)F)c2)cc1`, the growth in experiment [1] was 52.4%; in experiment [2] it was 68.9%; in experiment [4], 17.2%; in [5], -8.46% (active); in experiment [6], 21%; in experiment [7] it was 42.8%. Further, the growth was 68% in experiment [8]; 31.7% in [9]; 32.6% in experiment [10]; 13.4% in experiment [11]; 51.4% in experiment [12]; 95.8% in experiment [13]. Also, the growth in [14] is 93.7%; in experiment [15], 73.5%; in experiment [16], 9.85% (active); in [17] it was 75.6%; in [18], 58%; in [19], 42.7%.

`O=C(N/N=C\c1ccc([N+](=O)[O-])cc1)c1ccc2nc(-c3ccc(Br)cc3)[nH]c2c1`: the growth in experiment [1] was 62.4%; in experiment [2] it was 68.2%; in experiment [3], 29.7%; in experiment [4], -43.8% (active); in experiment [5], 55%; in experiment [6], 5.47% (active). The growth is 27.2% in experiment [7]; 36.8% in experiment [8]; -50.6% (active) in [9]; 28.2% in experiment [10]; 2.69% (active) in [11]; 6.94% (active) in experiment [12]. Moreover, the growth in experiment [13] was 62.4%; in experiment [14], 11.5%; in experiment [15] it was 44.7%; in experiment [16] it was 25.1%; in [17] it was 28.2%; in experiment [18], 18.2%. Moreover, in experiment [19], the growth is 3.52% (active).

In the case of `Oc1[nH]c2ccc(Cl)cc2c1N=Nc1nc(N=Nc2c(O)[nH]c3ccc(Cl)cc23)nc(N2CCCCC2)n1`, the growth was 63.4% in [1]; 59.4% in [2]; 94% in experiment [3]; 78% in experiment [4]; 125% in [5]; 45.2% in experiment [6]. Moreover, the growth in experiment [7] is 60.4%; in [8], 66%; in experiment [9], 66.6%; in experiment [10] it was 68%; in experiment [11], 39.3%; in experiment [12], 58.8%. Besides, the growth was 64.5% in [13]; 86.8% in experiment [14]; 54.5% in experiment [15]; 24.3% in experiment [16]; 79.5% in experiment [17]; 105% in [18]. For the same compound, the growth in [19] is 81.1%.
